Reference: PubChem BioAssay (NCATS)
Records with an inconclusive call do not appear. A call without a number means that no potency is given here. Active and inactive are the calls of the source. Calls follow the shape of the dose curve; as a rule, active = well fitted inhibition curve with a large enough effect; inconclusive = small, poorly fitted or top-dose-only effect; inactive = no such curve, though single readings can be large or run the other way.

Experiment: qHTS Screen of the MIPE 4.0 Collection Against Ewings Sarcoma (TC32) (AID 1259256); also: nearly all actives have a fitted effect of over 45% in size
Settings: TC32 Ewing sarcoma viability, CellTiter-Glo, 48 h; series mostly up to 45.8 µM
Description: There is a large unmet medical need for treatments for Ewing sarcoma, a pediatric sarcoma. We sought to identify compounds that inhibited Ewing sarcoma cells in vitro with the goal to then test promising drugs in two drug combinations in vitro to look for synergistic drug combinations. Promising combinations would then proceed to additional validation, including in vivo testing.
Using the NCATS developed oncology compound library called the Mechanism of Interrogation Plate (MIPE), four Ewing sarcoma cell lines were evaluated (TC32, TC71, RDES, EW8). Compounds, in a 12-point titration series, were incubated with cells for 48 hours and the read out was cell viability (CellTiter-Glo from Promega). These initial experiments were used to select appropriate concentrations of each single agent for subsequent two-drug matrix combinations such that the concentrations in the matrices would span both activity and non-activity.
Cells, in the log phase of growth, were seeded in 5 uL of RPMI plus 5% FBS, […] L-glutamine, 100 U/ml penicillin and 100 ug/ml streptomycin into 1536-well solid-bottom white tissue culture treated Greiner Bio One Plates (789173-F) using a MultiDrop Combi (Thermofisher Scientific) dispenser and a small sterile cassette. One column was media alone to be used as a :"no cells" control. The plates were then covered with sterilized stainless steel gasketed lids from Kalypsys. After allowing cells to attach for 4 hours, 23 nL of test compound or control (negative control DMSO and positive control 9.2 uM Bortezomib-final) were added from a 1536-well polypropylene compound source plate to each well using a 1536 head pin tool from Kalypsys. Cells were then incubated for 48 hours at 37C, 95% relative humidity and 5% CO2. After 48 hours, plates were removed from the incubator and 3 uL of CellTiter-Glo (Promega) was added using an Aurora Flying Reagent Dispenser Bioraptor. Plates were incubated at room temperature for 10 minutes prior to reading the luminescence on the Viewlux (PerkinElmer). The relative luciferase units are used to calculate the percent activity using the activity of DMSO in the cells and no cells columns for normalization of no inhibition and full inhibition respectively.
Potency is read from the fitted curve at half-maximal effect.

SMILES | Potency
O=C(C1CCCCC1)N1CC(=O)N2CCc3ccccc3C2C1 (stereo not given) | inactive
COc1cc2c(c(OC)c1OC)-c1ccc(OC)c(=O)cc1[C@@H](NC(C)=O)CC2 | inactive
CC(COc1ccccc1)N(CCCl)Cc1ccccc1 (stereo not given) | inactive
O=C(c1ccc(F)cc1)C1CCN(CCn2c(=O)[nH]c3ccccc3c2=O)CC1 | inactive
CN(C)CCCN1c2ccccc2CCc2ccc(Cl)cc21 | 2.96 µM (active)
CC(=O)OCC(CCn1cnc2cnc(N)nc21)COC(C)=O | inactive
O=C(c1ccc(OCCN2CCCCC2)cc1)c1c(-c2ccc(O)cc2)sc2cc(O)ccc12 | 8.33 µM (active)
COC(=O)Nc1nc2ccc(C(=O)c3cccs3)cc2[nH]1 | inactive
CC12CC3CC(C)(C1)CC(N)(C3)C2 | inactive
CC1(C)O[C@H]2CC(=O)OC[C@]23[C@H]2CC[C@@]4(C)[C@H](c5ccoc5)OC(=O)[C@H]5O[C@]54[C@]2(C)C(=O)C[C@@H]13 | inactive
NC(CO)C(=O)NNCc1ccc(O)c(O)c1O (stereo not given) | 26.4 µM (active)
C[C@](N)(Cc1ccc(O)c(O)c1)C(=O)O | inactive
COc1ccccc1OCCNCC(O)COc1cccc2[nH]c3ccccc3c12 (stereo not given) | inactive
CCOC(=O)c1ncn2c1CN(C)C(=O)c1cc(F)ccc1-2 | 13.2 µM (active)
CC(C)(C)C(=O)Oc1ccc(S(=O)(=O)Nc2ccccc2C(=O)NCC(=O)O)cc1 | inactive
C[C@H]1c2cccc(O)c2C(O)=C2C(=O)[C@]3(O)C(O)=C(C(N)=O)C(=O)[C@@H](N(C)C)[C@@H]3[C@@H](O)[C@@H]21 | inactive
O=c1[nH]cc(F)c(=O)[nH]1 | 9.35 µM (active)
CCCCc1oc2ccccc2c1C(=O)c1cc(I)c(OCCN(CC)CC)c(I)c1 | 8.33 µM (active)
NC(=O)NO | inactive
CC#C[C@]1(O)CC[C@H]2[C@@H]3CCC4=CC(=O)CCC4=C3[C@@H](c3ccc(N(C)C)cc3)C[C@@]21C | 0.264 µM (active)

SMILES | Potency
Nc1ccn([C@H]2CC[C@@H](CO)O2)c(=O)n1 | inactive
COc1ccc2[nH]cc(CCNC(C)=O)c2c1 | 3.32 µM (active)
CC(C)(Oc1ccc(C2CC2(Cl)Cl)cc1)C(=O)O (stereo not given) | 42.9 µM (active)
CN(C)c1nc(N(C)C)nc(N(C)C)n1 | inactive
Cc1ccccc1N1C(=O)c2cc(S(N)(=O)=O)c(Cl)cc2NC1C (stereo not given) | inactive
Clc1ccc2c(c1)C(N1CCNCC1)=Nc1ccccc1O2 | 18.7 µM (active)
O=c1c(-c2ccc(O)cc2)coc2cc(O)cc(O)c12 | inactive
CC(C)Cc1ccc(C(C)C(=O)O)cc1 (stereo not given) | inactive
CN1CCN(CCCN2c3ccccc3Sc3ccc(Cl)cc32)CC1 | 26.4 µM (active)
O=C(Nc1ccc([N+](=O)[O-])cc1Cl)c1cc(Cl)ccc1O | 1.32 µM (active)
Cc1cn([C@H]2C=C[C@@H](CO)O2)c(=O)[nH]c1=O | inactive
Nc1nc2c(ncn2COC(CO)CO)c(=O)[nH]1 | inactive
Cc1ccc(-c2cc(C(F)(F)F)nn2-c2ccc(S(N)(=O)=O)cc2)cc1 | 11.8 µM (active)
Cc1cn([C@H]2C[C@H](N=[N+]=[N-])[C@@H](CO)O2)c(=O)[nH]c1=O | inactive
O=C1c2c(O)ccc(O)c2C(=O)c2c(NCCNCCO)ccc(NCCNCCO)c21 | inactive
CS(=O)(=O)Nc1ccc([N+](=O)[O-])cc1Oc1ccccc1 | 14.8 µM (active)
CCOC(=O)C(C)(C)Oc1ccc(Cl)cc1 | inactive
CC1(CN2CCC(n3c(=O)[nH]c4ccccc43)CC2)OCc2ccccc2-n2cccc21 (stereo not given) | 14.8 µM (active)
CC1COc2c(N3CCN(C)CC3)c(F)cc3c(=O)c(C(=O)O)cn1c23 (stereo not given) | inactive
Cc1cc(C(C)(C)C)cc(C)c1CC1=NCCN1 | inactive
